BAZ2B block: qHTS Assay for Inhibitors of BAZ2B | Potency, µM (series often up to 114 µM), for the others: top-dose activity change, negative = inhibition, usual class: inhibitors | Bromodomain adjacent to zinc finger domain protein 2B (Homo sapiens), Q9UIF8 | AlphaScreen BAZ2B-H3K14Ac peptide displacement | hit rate 4.4% among 360,000 | AID 504333, 2011; also: potency is read from the fitted curve at half-maximal effect; % is scaled to controls: 0 for no effect and ±100 for the full control effect; nearly all actives have a fitted effect of over 60% in size
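Inhibition is scored as reduced AlphaScreen emission. The BAZ2B/b-H3(5-23)K14Ac complex (50 nM each) in PBS pH 7.4, 0.01% Tween-20 meets compound (up to 110 uM) for 30 min at RT before bead addition.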
KDM4E inh: qHTS Assay for Inhibitors of Human Jumonji Domain Containing 2E (JMJD2E); Potency, µM (series often up to 57.1 µM), for inactives: at the top dose activity change, negative = inhibition, hits mostly inhibitors; hit rate 1.6% among 230,000; JMJD2E catalytic domain, FDH-coupled NADH fluorescence (FDH is formaldehyde dehydrogenase); active = well fitted inhibition curve with a large enough effect, not every such curve was filed as active; inconclusive = small, poorly fitted or top-dose-only effect, or another doubt; inactive = no such curve, though single readings can be large or run the other way;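 also: potency is read from the fitted curve at half-maximal effect; 0% = wells with enzyme and -100% = buffer wells without enzyme; nearly all actives have a fitted effect of over 50% in size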
Target sequence (B2RXH2 1-337 limits assumed): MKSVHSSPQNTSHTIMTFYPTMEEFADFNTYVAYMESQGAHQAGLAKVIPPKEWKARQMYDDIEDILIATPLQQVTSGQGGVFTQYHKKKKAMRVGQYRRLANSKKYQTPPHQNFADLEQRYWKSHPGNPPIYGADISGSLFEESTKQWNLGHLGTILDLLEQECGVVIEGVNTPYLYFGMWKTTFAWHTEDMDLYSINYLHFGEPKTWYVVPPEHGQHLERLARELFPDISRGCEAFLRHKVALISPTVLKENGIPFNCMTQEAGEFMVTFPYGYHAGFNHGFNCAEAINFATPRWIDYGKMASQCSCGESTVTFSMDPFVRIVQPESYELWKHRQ
PI5P4K alpha inh: qHTS for Inhibitors of phosphatidylinositol 5-phosphate 4-kinase (PI5P4K) | hit rate 1.2% among 330,000 | PI5P4Kalpha enzyme, ADP-Glo luminescence, 60 min; stronger effect = lower value | max response, %; active = max response of -50% or lower; inconclusive = between -30% and -50%; inactive = -30% or higher; also: value at the top dose of about 77 µM; % is scaled to controls: 0 for no effect and ±100 for the full control effect
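Compounds were pin-transferred onto PI5P4Kalpha and substrate in HEPES pH 7.4 buffer with EGTA, CHAPS and 5% DMSO. ATP (5 microM final) started the reaction, which ran 60 minutes at room temperature before ADP-Glo detection.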
JMJD2A Tudor: qHTS Assay for Inhibitors of JMJD2A-Tudor Domain; AlphaScreen JMJD2A-Tudor / H3K4me3 peptide binding; Potency, µM (top dose mostly 114 µM), for the others: top-dose activity change, negative = inhibition, most hits filed as inhibitors; hit rate 4.4% among 390,000; also: potency is read from the fitted curve at half-maximal effect; % is scaled to controls: 0 for no effect and ±100 for the full control effect; nearly all actives have a fitted effect of over 50% in size
L3MBTL1 inh: qHTS Assay for the Inhibitors of L3MBTL1; AlphaScreen L3MBTL1–H3K9me1 peptide binding; Potency, µM (titrated, usually from 57.1 µM), without a hit: at the top dose activity, negative = inhibition, actives largely listed as inhibitors; hit rate 0.66% among 230,000; also: potency is read from the fitted curve at half-maximal effect; % is scaled to controls: 0 for no effect and ±100 for the full control effect; nearly all actives have a fitted effect of over 60% in size
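First, the protein-peptide complex forms for 30 min at room temperature (L3MBTL1 50 nM, biotinylated H3K9me1 peptide 75 nM). Next, compounds are pin-transferred and incubated 30 min. Finally, AlphaScreen beads are added and read after 30 min.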
HP1b binding inh: HTS for Inhibitors of HP1-beta Chromodomain Interactions with Methylated Histone Tails | AlphaScreen HP1-beta / biotin-H3K9me3 peptide binding | hit rate 0.56% among 390,000 | Potency, µM (doses to about 114 µM), for inactives: top-dose activity change, negative = inhibition, actives largely listed as inhibitors; also: potency is read from the fitted curve at half-maximal effect; nearly all actives have a fitted effect of over 70% in size
Target sequence (P83916 whole entry, looked up): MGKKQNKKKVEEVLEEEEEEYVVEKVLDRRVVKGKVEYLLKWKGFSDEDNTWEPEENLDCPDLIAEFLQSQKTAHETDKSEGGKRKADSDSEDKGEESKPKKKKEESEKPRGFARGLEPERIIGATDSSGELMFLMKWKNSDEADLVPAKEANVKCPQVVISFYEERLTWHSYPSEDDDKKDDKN
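AlphaScreen: HP1-beta (50 nM) preformed 30 min with biotin-H3(1-18)K9me3 peptide (50 nM) in PBS pH 7.4, 0.01% Tween-20. Compound added for 30 min at RT, then streptavidin donor/nickel chelate acceptor beads (10 ug/mL) for 30 min.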
* = called active by the depositor; ? = inconclusive; . = no result shown; [ ] = remark or other dose. Rows were chosen to be rich in hits. Some 5.7% of all compounds tested hit in one or more screens of this group. Unless noted, calls follow the shape of the dose curve; as a rule, active = well fitted inhibition curve with a large enough effect; inconclusive = small, poorly fitted or top-dose-only effect; inactive = no such curve, though single readings can be large or run the other way.

SMILES	BAZ2B block	KDM4E inh	PI5P4K alpha inh	JMJD2A Tudor	L3MBTL1 inh	HP1b binding inh
CCOC(=O)c1ccc(S(=O)(=O)N2CCN(C(=O)c3cccc(S(=O)(=O)N4CC(C)OC(C)C4)c3)CC2)cc1 (centres undefined)	.	.	-5	?	.	13%
CCN(CC)C(=O)c1ccc2c(=O)n(CCOC)c(=S)[nH]c2c1	?	-2%	-11	18µM*	.	39%
Cc1cccc(-n2ncc(C(=O)N3CCN(C4CCCCC4)CC3)c2C2CCN(C(=O)OC(C)(C)C)CC2)c1	1%[57.1 µM]	.	.	-19%	.	21%
CCc1ccc(NC(=O)CSc2nnc(-c3cc4occc4n3C)n2-c2ccccc2C)cc1	-29%	.	.	-32%	.	20%
S=c1[nH]nc(Cn2nnc3ccccc32)n1-c1ccccc1	-16%	0%	7	6.3µM*	5%	35%
COc1cccc(NC(=O)C2=C(C)C(=O)OC23CCN(C(C)=O)CC3)c1	10%	.	.	-19%	.	25%
CCOC(=O)c1cnc(-n2nc(C)cc2C)nc1Nc1cccc(C(=O)O)c1	4%	-9%	0	89µM*	11%	31%
C/C(=N\NC(=O)c1cc2ccccc2cc1O)c1cc2ccccc2o1	2%	-13%	-91*	-35%	-29%	8%
CCc1ccc(-n2c(C)n[nH]c2=S)cc1	1%	-20%	-4	3.5µM*	-1%	8%
O=[N+]([O-])c1ccc(N/N=C/c2ccc[nH]2)cc1	45µM*	-1%	-14	56µM*	?	?
CCS(=O)(=O)c1cccc(C(=O)N2CCN(c3nc4c(C)ccc(Cl)c4s3)CC2)c1	-38%	.	.	-29%	.	22%
Cc1nnc(N/N=C/c2cc(C)n(-c3ccc(F)cc3)c2C)n1N	50µM*	?	-3	-30%	-15%	2%
COc1cccc(OC)c1OCCCNC1CCCC1	?	.	4	25µM*	11%	?
COc1ccc(CCN2C(=O)CC(Nc3ccc(N4CCOCC4)cc3)C2=O)cc1OC (centres undefined)	45µM*	?	-5	?	.	-10%
O=C(Cc1ccccc1)N/N=C/c1cc(Br)cc(Cl)c1O	10%	6.3µM*	-1	-18%	17%	24%
COc1ccc(-c2ccc(C(C)=O)cc2)cc1C1C2C=CCCC2(C)C(=O)N1Cc1ccccc1 (centres undefined)	.	.	.	?	.	-6%
O=C(O)Cc1sc(N/N=C\c2ccccc2)nc1-c1ccccc1	?	5%	?	?	-13%	-23%
Cc1nc2sccn2c(=O)c1S(=O)(=O)NCC(C)c1ccccc1 (centres undefined)	-2%	.	6	4%	-8%	43%
Cc1ccc(-n2c(-c3cc(-c4ccco4)[nH]n3)n[nH]c2=S)c(Br)c1	?	-7%	-12	-23%	.	-3%
COc1ccc(-c2n[nH]c(=S)n2Cc2ccccc2)cc1OC	-34%	.	-3	10µM*	-1%	?
CCN(C(=O)C(C)N1C(=O)/C(=C/c2ccco2)SC1=S)C1CCS(=O)(=O)C1 (centres undefined)	45µM*	.	-68*	56µM*	.	?
CCOCCCNCc1cccc(OC)c1	?	?	.	3.5µM*	7%	-52%
CCOc1ccc(N2C(=O)Cc3ccccc3C2=O)cc1	-25%	.	-2	-15%	.	8%
CC(=O)Nc1ccc(N2CCOCC2)c([N+](=O)[O-])c1	-21%	-3%	1	-1%	5%	16%
COc1cccc(/C=N/Nc2ccc([N+](=O)[O-])cn2)c1O	40µM*	.	-11	?	.	414%
SMILES	BAZ2B block	KDM4E inh	PI5P4K alpha inh	JMJD2A Tudor	L3MBTL1 inh	HP1b binding inh
COc1cccc(-c2cc(C(F)(F)F)n3nc(-c4ccc(C)cc4)cc3n2)c1	?	.	.	15%	.	42%
CCCc1cc(=O)oc2c(CN3CCCC3)c(O)ccc12	4%	?	-2	5%	4%	35%
Cc1ccc(S(=O)(=O)Nc2ccncc2)c(C)c1	-3%	.	0	89µM*	.	3%
Cc1cc(-c2nnc(SCCC(=O)Nc3ccccc3)o2)no1	-14%	.	?	-12%	.	38%
CCOc1ccc2nc(N3C(=O)C(O)=C(C(=O)c4ccco4)C3c3ccco3)sc2c1 (centres undefined)	50µM*	.	?	40µM*	?	-17%
Cc1cccc(-n2ccnc2SCC(=O)N2CCCc3ccccc32)c1C	50µM*	6%	-3	?	-9%	-27%
COc1cccc(S(=O)(=O)N2CCN(C(=O)c3ccco3)CC2)c1	?	-2%	1	-3%	-15%	48%
Cn1c(=O)c2nc(SCC(=O)Nc3cc(Cl)cc(Cl)c3)n(C)c2n(C)c1=O	-3%	.	.	-11%	.	27%
CCN(c1cccc(C)c1)S(=O)(=O)c1c(C)nc2sc(C)cn2c1=O	-15%	.	.	-13%	.	6%
CC(Nc1ccc2c(c1)OCCO2)C(=O)N1CCc2ccccc21 (centres undefined)	45µM*	18%	-4	?	-28%	4%
Cc1cc(N=Cc2c(O)ccc3cc(Br)ccc23)no1	10%	?	-19	1.8µM*	-2%	?
Oc1ccc(C[C@@H]2CNCCN2CCc2cc(C(F)(F)F)cc(C(F)(F)F)c2)cc1	0%	.	24	-34%	?	25%
CCN1CCN(CCNC(=O)c2ccc(/C=C3\Sc4ccccc4N(Cc4ccccc4F)C3=O)cc2)CC1	?	?	-7	56µM*	-16%	7%
Cc1ccc([N+](=O)[O-])c(OCCn2cnc3ccccc32)c1	-9%	5%	3	-21%	-6%	30%
COCC(=O)n1nc(-c2ccccc2)nc1NCc1ccc(N(C)C)cc1	32µM*	-2%	-2	35µM*	-15%	50µM*
COc1ccc(Cl)cc1NC(=O)Cn1c(=O)n(Cc2ccc(F)cc2)c(=O)c2cccnc21	-1%	.	.	-7%	.	19%
Cc1ccccc1-c1noc(CSc2nnc(Cc3ccccc3)n2-c2ccc(F)cc2)n1	-3%	.	.	-21%	.	28%
COC(=O)C1=C2SC(C)C(=O)N2C(N)=C(C#N)C1c1ccc(OC)c(OC)c1 (centres undefined)	-37%	-18%	-58*	-29%	-9%	9%
CCN1CCN(C(=O)C2CCN(Cc3cc(Cl)ccc3O)CC2)CC1	?	?	.	10µM*	.	?
O=C(CCCOc1ccccc1)N1CCCCC1	4%	4%	8	-16%[57.1 µM]	.	19%

Compound activity from PubChem.
